Screens: PubChem BioAssay, Broad Institute
LMP1 NFkB inh = EBV LMP1-driven NF-kappaB luciferase reporter inhibitors, primary screen, cell-based, luminescence, single point. inhibition, % at 12.5 µM. 0.69% of 350,000 active. LMP1-induced NF-kappaB luciferase reporter cells; in the data active = inhibition above about 41%; inconclusive = no clear call, values can overlap the other calls
MITF TRPM1 inh = inhibitors of MITF-dependent TRPM1 promoter reporter, primary screen, cell-based, SK-MEL-5, single point, luciferase; SK-MEL-5 TRPM1 promoter luciferase, 24 h; AID 488899, 2010; 0.83% of 330,000 active; inhibition, % at 12.5 µM;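 active = mean inhibition across replicates of 60% or more, whatever share of single replicates reaches that level; inconclusive = some that reach 60%, reason not given; inactive = mean inhibition across replicates below 60%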
LGR2 antag = inhibitors of bursicon-induced LGR2 CRE-luciferase signal, primary screen, cell-based, HEK293, CRE-luciferase reporter, bursicon stimulation; Drosophila bursicon receptor LGR2 (rickets); 0.35% of 380,000 active; inhibition, % at 9.99 µM; bursicon-stimulated, 4 h; AID 720647, 2013;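 active = drop in luminescence signal, shown as inhibition above about 50% in the replicate tests, limit read from the data, passing the limit was not always enough; inconclusive = probably only some replicates passing the limit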;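 also: agonist challenge used bursicon conditioned medium at about half maximal strength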
EWS-Fli block = EWS/Fli-driven NR0B1 reporter inhibitors, primary screen, A673 cells, NR0B1 luciferase, luminescence, MLPCN library; viability-normalised; inhibition, % at 12.6 µM; 0.67% of 350,000 active; AID 651661, 2012;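 active = mean inhibition of at least 50% after viability correction, with every replicate also passing that limit; inconclusive = mean reaches 50% but only one of two replicates passes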;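 also: firefly luciferase signal divided by Alamar Blue viability fluorescence both relative to DMSO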
PAX8 reporter = inhibitors of PAX8-driven TPO luciferase reporter, primary screen, RMG-I cells, single concentration; SteadyGlo, 24 h; inhibition, % at 12.6 µM; 1.2% of 360,000 active;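 active = mean replicate inhibition at least 60% with every replicate also reaching 60%; inconclusive = only one of the two criteria is met; inactive = mean below 60% and not all replicates reaching 60%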;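 also: luciferase light reporting Pax8 driven TPO promoter activity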
Shn3 inh set2 = reduction of Shn3 3'UTR firefly luciferase signal, primary screen, Schnurri-3 inhibitor project, cell-based, Clone20 osteoblasts, set 2; Clone20 osteoblast Shn3 3'UTR firefly luciferase, 24 h; inhibition, % at 12.5 µM; 0.52% of 360,000 active;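 active = mean inhibition of at least 75% with every replicate also reaching 75%; inconclusive = mean inhibition at least 75% but some replicate below; inactive = mean inhibition below 75%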
DNA binder FP = DNA binders by acridine orange displacement, dose response, counter-screen for EWS/Fli inhibitor project, biochemical, fluorescence polarization, cherry-pick; shares compounds with EWS-Fli block; salmon sperm DNA acridine orange fluorescence polarization; AC35, µM (highest dose often 68 µM); 2% of 640 active; AID 720586, 2013;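 active = fitted curve reaches a 35% signal fall AC35 below twice the sample's top valid tested dose, actives reach about 48 µM in these data; inactive = the rest, including activity in the rising direction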;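 also: lower polarization ratio signals compound binding to DNA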
A number is an active result; 0 = inactive; ? = inconclusive; - = no result shown; ! = a repeat was not active. Compounds with a hit are over-represented: about 2.2% of the library has one in this group of screens.

SMILES	LMP1 NFkB inh	MITF TRPM1 inh	LGR2 antag	EWS-Fli block	PAX8 reporter	Shn3 inh set2	others
O=C1CNC[C@@H]2[C@@H](c3ccc(Br)cc3)[C@@H](CO)N12	-	-	0	0	0	-
CNc1cc(Cl)c2nonc2c1[N+](=O)[O-]	0	96	104	0	?	90
CC(C)c1oc(=O)cc2c1[C@@H](O)[C@H]1OC(=O)[C@@]3(C)CC[C@@H](O)[C@@]2(C)C13 (some centres not stated)	0	0	67	62	0	0	DNA binder FP=0
CCOC(=O)[C@]12Cc3cc4c(cc3[C@H]1N(Cc1ccccc1)C(=O)c1ccccc12)OCO4	0	0	0	0	0	0
CN1CCN(c2ccc([N+](=O)[O-])c3no[n+]([O-])c23)CC1	76	86	105	0	88	97
COc1ccc(Cc2nccc3cc(OC)c(OC)cc23)cc1OC	0	0	0	0	0	0
COC(=O)[C@H]1[C@H](CO)[C@H]2Cn3c(ccc(/C=C/c4ccccc4)c3=O)[C@@H]1N2C(=O)C1CC1	-	-	0	0	-	-
Cc1cccc(S(=O)(=O)N2[C@@H]3c4ccc(-c5ccc(F)cc5)c(=O)n4C[C@H]2[C@H](CO)[C@H]3C(=O)O)c1	-	-	0	0	-	-
O=C(c1ccccc1)C(CN1CCCC1)c1ccccc1 (configuration not stated)	73	-	?	-	100	?
Nc1ncnc2c1ncn2[C@@H]1O[C@H](COP(=O)(O)CP(=O)(O)O)[C@@H](O)[C@H]1O	0	0	0	0	0	0
COC1C(O)C(C)OC(OC2C(Oc3cccc4c(O)c5c(=O)oc6ccc(C)c7c(=O)oc(c34)c5c67)OC(C)C(O)C2O)C1O (configuration not stated)	0	0	0	69	-	0	DNA binder FP=0
C/C=C/c1ccc(C2[C@@H]3CN(C(=O)C4CC4)C[C@H]2N3)cc1 (some centres not stated)	-	-	0	0	0	-
Nc1cncc(C(=O)O)c1	61!	0	0	0	0	0
COc1ccc(C(c2nnnn2-c2ccc(OC)cc2)N2CCC(n3c(=O)[nH]c4ccccc43)CC2)cc1 (configuration not stated)	-	-	0	0	0	0
COc1ccc(NC(=O)c2cn(CCC#N)nc2-c2cccc([N+](=O)[O-])c2)cc1	0	0	0	0	0	0
CC1(C(=O)O)CC12c1ccccc1-c1ccccc12 (configuration not stated)	74	0	0	0	-	0
CC1CC(C)(O)CC(C(O)CC2CC(=O)NC(=O)C2)C1=O (configuration not stated)	90	67	102	0	123	94
CC=CC(C)=CC(C)C(=O)CC(O)CC1CC(=O)NC(=O)C1 (configuration not stated)	0	-	0	0	0	0
O=C(Cc1ccccc1)N1CCCCN2[C@@H](CO)[C@H](c3ccc(C#CC4(O)CCCC4)cc3)[C@@H]2C1	-	-	0	0	0	-
CC(=O)OC1CC(OC2C(O)CC(OC3C(O)CC(OC4CCC5(C)C(CCC6C5CC(O)C5(C)C(C7=CC(=O)OC7)CCC65O)C4)OC3C)OC2C)OC(C)C1OC1OC(CO)C(O)C(O)C1O (configuration not stated)	83	70	88	65	111	0	DNA binder FP=0
O=C(Cc1cccnc1)N1CCCCN2[C@@H](CO)[C@@H](c3ccc(C#CC4CC4)cc3)[C@@H]2C1	-	-	-	0	0	-
CCN1CCN(CC(c2ccccc2)c2ccccc2)CC1	0	0	0	0	0	0
CCOC(=O)[C@]12Cc3cc(Cl)ccc3[C@H]1N(Cc1ccccc1)C(=O)c1ccccc12	0	0	0	0	0	0
Cc1cccc(C)c1-n1nnnc1C(c1cccs1)N1CCC(n2c(=O)[nH]c3ccccc32)CC1 (configuration not stated)	-	-	0	0	0	0
C[C@]12CC[C@H]3C(CCC4(O)CC(O)CC[C@]34C=O)C1=CC[C@H]2c1ccc(=O)oc1 (some centres not stated)	0	?	0	0	0	0
SMILES	LMP1 NFkB inh	MITF TRPM1 inh	LGR2 antag	EWS-Fli block	PAX8 reporter	Shn3 inh set2	others
C[C@@H]1O[C@@H](O[C@H]2C[C@@H](O)[C@]3(CO)[C@@H]4C(CC[C@]3(O)C2)[C@@]2(O)CC[C@H](C3COC(=O)C3)[C@@]2(C)C[C@H]4O)[C@H](O)[C@H](O)[C@H]1O (some centres not stated)	53	79	73	72	86	0	DNA binder FP=0
C/C=C/c1ccc([C@@H]2[C@@H](CO)N3CCCCN(C(=O)Cc4cccnc4)C[C@@H]23)cc1	-	-	0	0	0	-
O=C(O)[C@H]1[C@H](CO)[C@H]2Cn3c(ccc(-c4ccccc4)c3=O)[C@@H]1N2CC1CCCCC1	-	-	0	0	0	-
CCOC(=O)[C@]12Cc3ccc(C)cc3[C@H]1N(C1CCCCC1)C(=O)c1ccccc12	-	-	53	59	82	-	DNA binder FP=0
O=C(Cc1cccnc1)N1CCCCN2[C@H](CO)[C@@H](c3ccc(/C=C/c4ccccc4)cc3)[C@H]2C1	-	-	0	0	0	-
COc1ccc(Oc2cc(NC(=O)c3nn(C)cc3[N+](=O)[O-])cc([N+](=O)[O-])c2)cc1	0	81	0	0	-	?
O=c1[nH]c2ccccc2n1C1CCN(C(c2cccs2)c2nnnn2Cc2ccccc2)CC1 (configuration not stated)	-	-	0	0	87	85
C=C1C(=O)OC2C1CCC(C)C1(O)C=CC(=O)C21C (configuration not stated)	0	75	0	62	-	0	DNA binder FP=0
O=C1NC(=O)N(Cc2ccco2)C(=O)/C1=C/C=C/c1ccco1	0	95	0	61	0	0	DNA binder FP=0
COC(=O)C1=C(c2ccc3ccccc3c2)C[C@@H]2CC[C@H]1N2C(=O)NCC1CC1	0	0	0	0	0	89
Cn1cccc1/C=C1\C(=O)NC(=O)N(Cc2ccco2)C1=O	0	0	0	-	0	0
COC1C(O)C(C)OC(OC2CCC3(C)C(CCC4C3C(O)CC3(C)C(C5=CC(=O)OC5)CCC43O)C2)C1O (configuration not stated)	57	73	90	51	108	0	DNA binder FP=0
O=C1NC(=O)N(Cc2ccccc2)C(=O)/C1=C\C=C\c1ccco1	0	96	0	65	0	0	DNA binder FP=0
O=C(Cc1ccccn1)N1CCCCN2[C@@H](CO)[C@H](c3ccc(-c4ccccc4)cc3)[C@@H]2C1	-	-	0	0	0	-
